This passage reports outcome results from PubChem BioAssay (NCATS).

SMILES strings stand for the structures. Inconclusive results are not listed. Active and inactive are the calls of the source. Calls follow the shape of the dose curve; as a rule, active = well fitted inhibition curve with a large enough effect; inconclusive = small, poorly fitted or top-dose-only effect; inactive = flat fitted curve, though single readings scatter.

Sequence of Lysine-specific demethylase 5B (Homo sapiens) (Q9UGL1 whole entry, looked up): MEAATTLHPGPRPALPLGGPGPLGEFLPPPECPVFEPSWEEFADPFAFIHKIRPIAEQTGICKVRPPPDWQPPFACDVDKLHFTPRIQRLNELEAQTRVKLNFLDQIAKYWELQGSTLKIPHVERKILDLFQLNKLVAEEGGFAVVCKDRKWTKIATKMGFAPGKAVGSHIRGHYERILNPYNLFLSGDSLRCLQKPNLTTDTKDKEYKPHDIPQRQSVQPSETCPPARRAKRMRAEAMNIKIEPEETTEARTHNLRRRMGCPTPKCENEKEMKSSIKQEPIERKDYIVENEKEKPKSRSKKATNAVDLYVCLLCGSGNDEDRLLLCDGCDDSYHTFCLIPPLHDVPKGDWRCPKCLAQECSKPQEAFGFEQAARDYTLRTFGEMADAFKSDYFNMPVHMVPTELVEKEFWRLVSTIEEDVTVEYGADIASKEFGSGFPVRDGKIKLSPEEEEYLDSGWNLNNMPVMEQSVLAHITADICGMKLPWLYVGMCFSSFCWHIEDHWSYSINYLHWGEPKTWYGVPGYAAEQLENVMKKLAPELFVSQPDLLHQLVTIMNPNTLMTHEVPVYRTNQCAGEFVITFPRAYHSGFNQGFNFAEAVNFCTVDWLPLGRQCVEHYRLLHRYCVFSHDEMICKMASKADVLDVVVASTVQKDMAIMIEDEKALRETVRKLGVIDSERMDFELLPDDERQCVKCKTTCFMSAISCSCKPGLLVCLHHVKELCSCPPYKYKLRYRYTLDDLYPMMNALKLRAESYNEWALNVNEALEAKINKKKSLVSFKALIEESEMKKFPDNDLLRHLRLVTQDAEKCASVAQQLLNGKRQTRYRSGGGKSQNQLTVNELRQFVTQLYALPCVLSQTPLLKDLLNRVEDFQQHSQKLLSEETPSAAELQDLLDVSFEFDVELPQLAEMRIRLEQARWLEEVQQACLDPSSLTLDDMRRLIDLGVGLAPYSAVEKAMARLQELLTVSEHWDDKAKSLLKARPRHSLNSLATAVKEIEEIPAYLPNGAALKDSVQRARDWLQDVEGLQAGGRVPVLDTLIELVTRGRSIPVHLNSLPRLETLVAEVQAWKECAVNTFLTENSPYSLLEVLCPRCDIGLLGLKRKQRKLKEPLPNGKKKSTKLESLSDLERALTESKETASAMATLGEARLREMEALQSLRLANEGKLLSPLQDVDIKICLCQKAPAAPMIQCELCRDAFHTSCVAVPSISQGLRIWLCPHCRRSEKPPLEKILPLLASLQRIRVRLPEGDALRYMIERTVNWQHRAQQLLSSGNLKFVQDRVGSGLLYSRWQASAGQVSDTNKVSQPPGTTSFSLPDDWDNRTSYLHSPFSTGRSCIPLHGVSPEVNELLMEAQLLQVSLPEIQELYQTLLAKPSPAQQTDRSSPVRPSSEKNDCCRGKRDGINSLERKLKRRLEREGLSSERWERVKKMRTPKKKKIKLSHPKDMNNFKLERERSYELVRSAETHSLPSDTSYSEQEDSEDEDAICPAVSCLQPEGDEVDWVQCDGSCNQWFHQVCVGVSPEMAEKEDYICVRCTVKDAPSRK

The experiment concerns the target Lysine-specific demethylase 5B (Homo sapiens) (UniProt Q9UGL1). The experiment in a line: Optimization screen for KDM5B Histone Demethylases FDH coupled qHTS against the LOPAC library (AID 1347166). The settings on record: KDM5B demethylation, FDH-coupled NADH fluorescence (FDH is formaldehyde dehydrogenase); series mostly up to 57.5 µM. An outline of the steps:
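KDM5BDeltaAP (200nM final) preincubated 10 min with compound, then 12.5uM H3K4Me3, 25uM a-ketoglutarate, ascorbate, Fe(II), NAD+ and FDH added; 50mM HEPES pH 7.5, 0.01% Tween-20. NADH fluorescence (340/450 nm) change over 30 min, room temperature.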
In the case of `CC(C)NCC(O)COc1ccc(CCOCC2CC2)cc1` (stereo not drawn), the result was inactive.

For the molecule `CCCNCC(O)COc1ccccc1C(=O)CCc1ccccc1` (stereo not drawn), the outcome was inactive.

`O=c1c(-c2ccc(O)cc2)coc2cc(O)cc(O)c12`: the molecule was called inactive.

As for `NCCc1cnc[nH]1`, the outcome was inactive.

Regarding `NCCCCCC(=O)O`, the molecule was classed as inactive.

For the molecule `NC(=O)OCC(COC(N)=O)c1ccccc1`, the molecule was called inactive.

For `COc1ccc2c(c1)c(CC(=O)O)c(C)n2C(=O)c1ccc(Cl)cc1`, the call was inactive.

Take `O=C(CCCN1CCC(O)(c2ccc(Cl)cc2)CC1)c1ccc(F)cc1`: the molecule was called inactive.

Turning to `CN1CCN2c3ccccc3Cc3ccccc3C2C1` (stereo not drawn), the call was inactive.

Turning to `CN(C)CCC=C1c2ccccc2C=Cc2ccccc21`, the result was inactive.

For `CN(C)c1nc(N(C)C)nc(N(C)C)n1`, the outcome was inactive.

As to `NCCS(=O)(=O)O`, the call was inactive.

Turning to `NC12CC3CC(CC(C3)C1)C2`, the molecule was called inactive.

Take `Cc1cc(C(C)(C)C)c(O)c(C)c1CC1=NCCN1`: the outcome was inactive.

As for `Nc1c2c(nc3ccccc13)CCCC2`, the result was inactive.

Regarding `Clc1ccccc1C(c1ccccc1)(c1ccccc1)n1ccnc1`, the result was inactive.

For the molecule `CNCCCC12CCC(c3ccccc31)c1ccccc12`, the molecule was called inactive.

For `CCc1cccc2c3c([nH]c12)C(CC)(CC(=O)O)OCC3` (stereo not drawn), the molecule was classed as inactive.

Consider `COc1ccc(CCN(C)CCCC(C#N)(c2ccc(OC)c(OC)c2)C(C)C)cc1OC` (stereo not drawn), for which the molecule was classed as inactive.

As to `Cn1c(=O)c2c(ncn2C)n(C)c1=O`, the result was inactive.

Regarding `CCN1CCCC1CNC(=O)c1cc(S(=O)(=O)CC)c(N)cc1OC` (stereo not drawn), the outcome was inactive.

Turning to `CC(C)C(=O)Nc1ccc([N+](=O)[O-])c(C(F)(F)F)c1`, the molecule was called inactive.

On to `CCC1(c2ccccc2)C(=O)NCNC1=O`, for which the result was inactive.

Consider `O=C(C1CCCCC1)N1CC(=O)N2CCc3ccccc3C2C1` (stereo not drawn), for which the result was inactive.

As to `CC12CC3CC(C)(C1)CC(N)(C3)C2`, the molecule was called inactive.

In the case of `CN(C)CCOC(c1ccccc1)c1ccccc1`, the molecule was classed as inactive.

For `CN(C)C(=O)C(CCN1CCC(O)(c2ccc(Cl)cc2)CC1)(c1ccccc1)c1ccccc1`, the result was inactive.

On to `COc1nc(C)nc(Cl)c1NC1=NCCN1`, for which the result was inactive.
